About 740 (0.23%) of roughly 320,000 compounds were called active. Not shown: some 2% with an inconclusive outcome. Many of the other results were omitted from the sample, so actives are more common in it than they were. A number with no mark means an inactive call. The call rests on the fitted dose curve; in most records, active means well fitted activation curve with a large enough effect; inconclusive means small, poorly fitted or top-dose-only effect; inactive means no such curve, though single readings can be large or run the other way.
Assay: qHTS Assay for Small Molecule Inhibitors of Mitochondrial Division or Activators of Mitochondrial Fusion; further: nearly all actives have a fitted effect of over 45% in size; on growth rescue (activation): % of control where 0% means no effect
Details: S. cerevisiae fusion-defective mutant growth rescue, CellTiterGlo 48 h; series mostly up to 46.1 µM; growth rescue (activation): at the top concentration
From the text: NIH Chemical Genomics Center [NCGC] NIH Molecular Libraries Probe Production centers Network [MLPCN] MLPCN Grant: MH081279-01 Assay Submitter (PI): Jodi M. Nunnari NCGC Assay Overview: The budding yeast S. cerevisiae is a powerful system to study mitochondrial fusion. Unlike other organisms, yeast cells without functional mitochondrial DNA (mtDNA) can be propagated and studied as long as they maintain a mitochondrial compartment and are provided with a fermentable carbon source. When mitochondrial fusion is blocked in yeast, mitochondrial tubules rapidly fragment and division continues unopposed. Under conditions where fusion is compromised in mammalian cells, nearly identical changes in mitochondrial structure have been observed. Thus, these findings indicate that steady state mitochondrial structure in cells is a characteristic and specific indicator of fusion activity. Mounting evidence has pointed to a connection between mitochondrial dynamics and apoptosis in mammalian cells. These studies indicate that in mammalian cells mitochondrial dynamics are more integrated into cellular processes than in yeast cells and have evolved not only to distribute the organelle but also to aid in the regulation of cellular homeostasis. Mitochondrial fusion proteins attenuate apoptosis by inhibiting the release of cytochrome c from mitochondria, in part by controlling cristae structures. Thus, small molecules that inhibit mitochondrial […] may promote apoptosis and potentially act as novel chemotherapeutics and stimulation of apoptosis has become an attractive target of anti-cancer therapies. To identify inhibitors of mitochondrial division, we exploit the growth phenotypes of mitochondrial fusion-defective mutants. The temperature sensitive fusion alleles, such as fzo1-1 and mgm1-5, cause mitochondrial membranes to fragment in cells under non-permissive conditions and cells lose mtDNA, and are unable to grow in the presence of non-fermentable carbon source glycerol. Inhibiting mitochondrial division rescues growth. We have developed and optimized a luminescence cell viability assay in 1536 well format for the identification of inhibitors in the yeast mitochondrial fusion-defective assay.
The yeast glycerol stocks where kindly supplied by the laboratory of Dr. Jodi Nunnari, University of California, Davis. All yeast glycerol stock solutions were stored in single use aliquots at -80C. The CellTiterGlo luminescence reagent, containing luciferase and luciferin, were purchased from Promega, and the reagents were stored according to manufacturer's instructions. The Buffer components for the YPEG yeast growth medium were purchased from Sigma-Aldrich (St. Louis, MO). YPEG growth medium: 1% (w/v) yeast extract, 2% (w/v) Bacto-peptone, 3% Ethanol, 3% glycerol, 0.4mM Tryptophan, 0.36mM Adenine. qHTS Assay Protocol: 1.#Dispense 2.5 ul yeast growth medium per 1536 well plate. 2.#Transfer 23 nl per well of compound to plate. 3.#Dispense 2.5 ul yeast solution at appropriate seeding density per well. 4.#Incubate for 48 hours at 37C. 5.#Dispense 5 ul of CellTiterGlow solution per well. 6.#Incubate at ambient for 10 minutes. 7.#Read using bio-luminescence protocol on Viewlux.
Potency means the concentration at half of the fitted maximal effect.

SMILES	Potency	growth rescue (activation) [%]
c1ccc2c(c1)[I+]c1ccccc1-2	0.291 µM (active)	–
Cc1nn(Cc2ccccc2Cl)c(Cl)c1C(=O)OC(C(=O)NC(N)=O)C(C)C (stereo not given)	–	0.455
O=C(COc1ccc2ccccc2c1)N1CCN(Cc2ccncc2)CC1	–	-0.612
O=C1NC(=O)C(CCc2ccccn2)(Cc2cccc(Cl)c2Cl)C(=O)N1c1ccc(Br)cc1 (stereo not given)	11.2 µM (active)	–
Clc1ccc2nc3c(c(-c4ccccc4)c2c1)CNCC3	–	-2.55
CC(=O)NBr	–	1.86
C=CCN1C(=O)C2(C(C(=O)OCC)=C(N)Oc3c2c(=O)oc2ccccc32)c2ccccc21 (stereo not given)	–	16.6
CC1=CC(=Cc2sc3ccccc3[n+]2C)C=C(C)O1	–	0.11
C=CCN1CCC23c4c5ccc(O)c4O[C@H]2C(=O)CC[C@@]3(O)C1C5 (stereo not given in full)	–	-26.3
N[C@@H](Cc1c[nH]c2ccccc12)c1nnc(SCc2c(F)cccc2Cl)o1	–	-0.901
